Screen size: about 39,000 compounds; about 3,300 (8.5%) were called active. For the sample, actives were picked, then their nearest neighbours and some compounds at random.

This test deals with HepG2. Briefly: cytotoxicity call (relative viability < 0.9). As to conditions: 10 µM.
As for `C[C@@H]1CN([C@H](C)CO)C(=O)c2cc(NS(=O)(=O)c3ccc(Cl)cc3)ccc2O[C@@H](C)CCCCO[C@H]1CN(C)C(=O)Nc1ccccc1`, the cytotoxicity call was “inactive”.
With `C[C@@H]1CN([C@@H](C)CO)C(=O)c2cc(NC(=O)Nc3ccc(F)cc3)ccc2O[C@@H]1CN(C)Cc1ccc(-c2ccccc2)cc1`, the cytotoxicity call was “active”.
Consider `CNc1ccc(-c2nc(N3CCOCC3)c3sc(CN(C)c4ncc(C(=O)NO)cn4)cc3n2)cn1`, for which the cytotoxicity call was “active”.
In the case of `COc1ccc(NC(=O)Nc2ccc3c(c2)C(=O)N([C@@H](C)CO)C[C@@H](C)[C@H](CN(C)S(=O)(=O)c2ccc(OC)cc2)OCCCC[C@H](C)O3)cc1`, the cytotoxicity call was “inactive”.
With `C[C@@H]1CN([C@H](C)CO)C(=O)c2cccc(NC(=O)Nc3ccccc3)c2O[C@H]1CN(C)Cc1ccc(Cl)c(Cl)c1`, the cytotoxicity call was “inactive”.
The entry for `C[C@@H]1CN([C@H](C)CO)C(=O)c2cccc(NS(=O)(=O)c3cn(C)cn3)c2O[C@@H]1CN(C)S(=O)(=O)c1ccc(F)cc1` is “inactive”; for `C=CCSC1=N[C@@]2(COCc3ccc(OC)cc3)Oc3ccccc3[C@H]([C@H]2CO[Si](C)(C)C(C)(C)C)N1C(=O)c1ccccc1` it is “inactive”; for `Cc1ccc2nc(SCc3c(C)c(C)cc(C)c3C)[nH]c2c1` it is “inactive”.
As to `CC(C)NC(=O)Nc1ccc2c(c1)C(=O)N([C@@H](C)CO)C[C@H](C)[C@H](CN(C)Cc1ccc(C(F)(F)F)cc1)OCCCC[C@H](C)O2`, the cytotoxicity call is “inactive”.
The entry for `C[C@@H]1CCCCO[C@@H](CN(C)S(=O)(=O)c2ccc(F)cc2)[C@H](C)CN([C@H](C)CO)C(=O)c2cc(NC(=O)C3CCCCC3)ccc2O1` is “active”; for `C[C@H]1CN([C@@H](C)CO)C(=O)Cc2cc(NC(=O)Nc3ccc(F)cc3)ccc2O[C@H]1CN(C)Cc1ccc(-c2ccccc2)cc1` it is “active”.
Take `COc1ccc(CN(C)C[C@H]2OCCCC[C@H](C)Oc3ccc(NC(=O)Nc4ccc(F)cc4)cc3C(=O)N([C@H](C)CO)C[C@@H]2C)cc1`: the cytotoxicity call is “inactive”.
Turning to `C[C@@H]1CCCCO[C@H](CN(C)C(=O)c2ccccc2)[C@@H](C)CN([C@H](C)CO)C(=O)c2cc(NS(=O)(=O)c3ccc(F)cc3)ccc2O1`, the cytotoxicity call is “inactive”.
For `O=C(O)c1nn(Cc2ccccc2)nc1C(=O)O` the value was “active”; for `O=C(N[C@H]1CC=CC[C@H](CC(=O)N(CCO)Cc2ccccc2)C(=O)N[C@H](Cc2ccccc2)COC1=O)OCC1c2ccccc2-c2ccccc21`, “inactive”.
For the molecule `Cc1ccc(S(=O)(=O)Nc2ccc3c(c2)C(=O)N([C@@H](C)CO)C[C@H](C)[C@@H](CN(C)Cc2ccc(C(F)(F)F)cc2)OCCCC[C@H](C)O3)cc1`, the cytotoxicity call is “active”.
Turning to `C[C@@H]1CN([C@H](C)CO)S(=O)(=O)c2ccc(C#CCC3CCCC3)cc2O[C@H]1CN(C)C(=O)c1cnccn1`, the cytotoxicity call is “inactive”.
With `O=S(=O)(NCCCN(C/C=C/c1ccc(F)cc1)C/C=C/c1ccc(F)cc1)c1cccc2cnccc12`, the cytotoxicity call was “inactive”.
In the case of `CC1C(=O)CCC2C1(C)CCC1C2(C)CCC2(C)C3CC(C)(C)CCC3(C)CCC12C` (stereo not given), the cytotoxicity call is “inactive”.
For `Cn1cnc(=O)c2ccccc21` the value was “inactive”; for `C[C@@H]1CCCCO[C@@H](CN(C)CC2CCCCC2)[C@@H](C)CN([C@@H](C)CO)C(=O)c2cc(N(C)C)ccc2O1`, “inactive”; for `C[C@H](CO)N1C[C@H](C)[C@H](CN(C)S(=O)(=O)c2ccc(Cl)cc2)Oc2ccc(NS(=O)(=O)c3cn(C)cn3)cc2C1=O`, “inactive”.
In the case of `C[C@H](CO)N1C[C@H](C)[C@H](CN(C)S(=O)(=O)c2ccc(Oc3ccccc3)nc2)OCc2cnnn2CCCC1=O`, the cytotoxicity call was “inactive”.
Regarding `C[C@@H]1CN([C@H](C)CO)C(=O)c2cc(NS(=O)(=O)c3cn(C)cn3)ccc2O[C@H]1CN(C)S(=O)(=O)c1cccs1`, the cytotoxicity call is “inactive”.
For `C[C@H]1CN([C@@H](C)CO)C(=O)c2cc(Br)cnc2O[C@@H]1CN(C)C(=O)Nc1ccc(F)cc1` the value was “inactive”.
On to `COc1ccc2c3c([nH]c2c1)[C@H](CO)N(Cc1ccncc1)C[C@]13CCN(CC1)Cc1ccc(cc1)-c1ccccn1`, for which the cytotoxicity call is “inactive”.
For `C[C@H]1CN([C@@H](C)CO)C(=O)Cc2cc(NC(=O)CCCN(C)C)ccc2O[C@H]1CN(C)Cc1ccc(Oc2ccccc2)cc1` the value was “inactive”; for `COc1cccc(S(=O)(=O)N(C)C[C@@H]2Oc3cc(C#CCC(C)C)ccc3S(=O)(=O)N([C@@H](C)CO)C[C@@H]2C)c1`, “inactive”; for `C=CCOC(=O)[C@H]1[C@@H]2C(=O)O[C@@H](c3ccccc3)[C@@H](c3ccccc3)N2[C@@H](c2ccc(OCCOC(=O)[C@@H]3C[C@@H]4C(=O)N[C@@H](CC(C)C)C(=O)N4[C@@H]3c3cccc(OCCO)c3)cc2)[C@]12C(=O)Nc1ccc(I)cc12`, “inactive”.
For `CO[C@H](CN(C)S(=O)(=O)c1cn(C)cn1)[C@@H](C)CN(C(=O)Nc1ccc(C(F)(F)F)cc1)[C@H](C)CO` the value was “inactive”; for `C[C@@H]1CCCCO[C@H](CN(C)Cc2ccccc2)[C@H](C)CN([C@@H](C)CO)C(=O)c2cc(NC(=O)Nc3ccccc3)ccc2O1`, “inactive”.
Take `C[C@H](CO)N1C[C@H](C)[C@@H](CN(C)Cc2ccc(C(F)(F)F)cc2)Oc2ccc(NS(=O)(=O)c3ccc(Cl)cc3)cc2CC1=O`: the cytotoxicity call is “inactive”.
For `O=C(C[C@@H]1CC[C@@H]2[C@H](COC[C@@H](O)CN2C(=O)Nc2ccc(Cl)cc2)O1)NCCc1ccncc1` the value was “inactive”.
For the molecule `C[C@@H]1CN([C@H](C)CO)S(=O)(=O)c2ccc(C#CC3CC3)cc2O[C@H]1CN(C)C(=O)Cc1ccncc1`, the cytotoxicity call was “inactive”.
For `COc1ccc(CNC(=O)N(C)C[C@H]2OCc3ccccc3-c3c(n(C)c4ccccc34)C(=O)N([C@H](C)CO)C[C@@H]2C)cc1` the value was “inactive”.
For `C[C@@H]1CN([C@H](C)CO)C(=O)Cc2cc(NC(=O)C3CCCCC3)ccc2O[C@H]1CN(C)S(C)(=O)=O` the value was “inactive”.
With `C[C@@H]1CCCCO[C@@H](CN(C)S(=O)(=O)c2ccc(Cl)cc2)[C@@H](C)CN([C@H](C)CO)C(=O)c2cc(NC(=O)CCCCCC(=O)Nc3ccccc3N)ccc2O1`, the cytotoxicity call was “inactive”.
The entry for `C[C@H](CO)N1C[C@H](C)[C@@H](CN(C)Cc2ccc(-c3ccccc3)cc2)Oc2ccc(NC(=O)c3ccncc3)cc2C1=O` is “inactive”.
Consider `COc1ccc(NC(=O)N(C)C[C@@H]2OCCCC[C@@H](C)Oc3ccc(NC(=O)C4CCCCC4)cc3C(=O)N([C@@H](C)CO)C[C@H]2C)cc1`, for which the cytotoxicity call is “inactive”.
For `C[C@@H]1CN([C@H](C)CO)C(=O)c2cccc(NS(=O)(=O)c3cccs3)c2O[C@@H]1CN(C)S(=O)(=O)c1cccs1` the value was “inactive”.
The entry for `Cc1ccc(S(=O)(=O)Nc2ccc3c(c2)C(=O)N([C@H](C)CO)C[C@@H](C)[C@H](CN(C)Cc2ccc(Cl)c(Cl)c2)O3)cc1` is “inactive”; for `C[C@@H]1CCCCO[C@H](CN(C)Cc2ccc(Cl)c(Cl)c2)[C@@H](C)CN([C@@H](C)CO)C(=O)c2cc(NC(=O)Nc3ccc(C(F)(F)F)cc3)ccc2O1` it is “active”.
For `COc1ccc(NC(=O)Nc2ccc3c(c2)C(=O)N([C@H](C)CO)C[C@@H](C)[C@H](CN(C)C(=O)C2CCCCC2)OCCCC[C@@H](C)O3)cc1` the value was “active”; for `C[C@@H]1CN([C@H](C)CO)C(=O)Cc2cc(NS(=O)(=O)c3ccc(F)cc3)ccc2O[C@H]1CN(C)S(=O)(=O)c1cccs1`, “inactive”; for `C[C@H](CO)N1C[C@H](C)[C@H](CN(C)Cc2ccc(C(F)(F)F)cc2)OCCCC[C@H](C)Oc2ccc(NC(=O)CCCN(C)C)cc2C1=O`, “active”.

Source of the values: the antibiotic and cytotoxicity screens of Wong et al. (2023).
